# Data: PubChem BioAssay (NCI)
# Compounds without any hit were thinned out: in the full panel of roughly 79,000, 15% have a hit. A number with no mark means an inactive call. Calls of active or inactive are those of the source. Rule as the data show it: active = growth inhibition above about 70%; inactive = the rest.
# Experiments:
# [1] = NCI Yeast Anticancer Drug Screen. Data for the rad52 strain (AID 147);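 also: 0% = growth of vehicle-treated control cultures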; conditions: S. cerevisiae rad52 mutant growth inhibition, active compounds read high
# Outline: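 Read-out: growth inhibition versus vehicle-treated controls. Cells were a DNA repair-deficient yeast strain treated with compounds.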
# [2] = NCI Yeast Anticancer Drug Screen. Data for the rad50EPP+ strain (AID 151);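 also: 0% = growth of vehicle-treated control cultures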; conditions: S. cerevisiae rad50 mutant strain, active compounds read high
# Outline: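 Growth inhibition read against vehicle controls in rad50EPP+ yeast, a strain altered in DNA damage repair, after compound exposure.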
# [3] = NCI Yeast Anticancer Drug Screen. Data for the mgt1 strain (AID 153); conditions: S. cerevisiae mgt1 mutant growth inhibition, active compounds read high
# Outline: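 mgt1 yeast grown with test compound; read-out is growth inhibition versus vehicle-treated cultures.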
# [4] = NCI Yeast Anticancer Drug Screen. Data for the rad50 strain (AID 155);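 also: 0% = growth of vehicle-only cultures of the same strain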; conditions: S. cerevisiae rad50 strain growth inhibition, active compounds read high
# Outline: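 Vehicle-treated cultures provide the reference for the growth inhibition reported for compound-exposed, repair-deficient yeast.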
# [5] = NCI Yeast Anticancer Drug Screen. Data for the mec2-1 strain (AID 157); conditions: S. cerevisiae mec2-1 strain, active compounds read high
# Outline: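 Yeast mec2-1 mutant treated with compound. Readout: growth inhibition vs vehicle controls.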
# [6] = NCI Yeast Anticancer Drug Screen. Data for the rad14 strain (AID 159);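 also: 0% = growth of vehicle-treated control cultures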; conditions: S. cerevisiae rad14 strain growth inhibition, active compounds read high
# Outline: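 Inhibition of growth is reported for a repair-deficient yeast mutant following compound treatment, calculated relative to cultures that received vehicle.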
# [7] = NCI Yeast Anticancer Drug Screen. Data for the sgs1 mgt1 strain (AID 161);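 also: 0% = growth of cultures given vehicle only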; conditions: S. cerevisiae sgs1 mgt1 strain, active compounds read high
# Outline: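 Test agents were incubated with a DNA-repair-mutant yeast strain. Growth was then read and compared against vehicle-treated controls.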
# [8] = NCI Yeast Anticancer Drug Screen. Data for the CLN2oe strain (AID 163);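 also: 0% = growth of vehicle-only control cultures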; conditions: S. cerevisiae CLN2oe strain, active compounds read high
# Outline: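 Read-out: yeast growth inhibition, expressed relative to vehicle-only controls. The strain bears an engineered cell-cycle alteration.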
# [9] = NCI Yeast Anticancer Drug Screen. Data for the cln2 rad14 strain (AID 165);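 also: 0% = growth equal to vehicle treated cultures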; conditions: S. cerevisiae cln2 rad14 strain, active compounds read high
# Outline: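 cln2 rad14 yeast strain; compound exposure; growth inhibition read vs vehicle controls.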
# [10] = NCI Yeast Anticancer Drug Screen. Data for the bub3 strain (AID 167); conditions: S. cerevisiae bub3 mutant strain, active compounds read high
# Outline: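 Mutant yeast screening strain plus compound; vehicle-treated cultures serve as the 0% inhibition reference.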
# [11] = NCI Yeast Anticancer Drug Screen. Data for the wt2 strain (AID 169); conditions: S. cerevisiae wt2 strain growth inhibition, active compounds read high
# Outline: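 Read-out: growth inhibition versus vehicle-treated control cultures after compound exposure of the yeast strain.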
# [12] = NCI Yeast Anticancer Drug Screen. Data for the mlh1 strain (AID 171);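 also: 0% = growth of vehicle-treated control cultures of the same strain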; conditions: S. cerevisiae mlh1 strain growth inhibition, active compounds read high
# Outline: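 Read-out: growth inhibition versus vehicle controls. Strain: engineered yeast with a defined DNA repair or cell cycle defect, compound-treated.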
# [13] = NCI Yeast Anticancer Drug Screen. Data for the sgs1 strain (AID 173);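 also: 0% = growth of vehicle-only control cultures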; conditions: S. cerevisiae sgs1 mutant, active compounds read high
# Outline: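 Read-out: yeast growth inhibition relative to vehicle controls, following compound exposure of a strain with a defined DNA repair/cell cycle alteration.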
# [14] = NCI Yeast Anticancer Drug Screen. Data for the mlh1 rad18 strain (AID 175); conditions: S. cerevisiae mlh1 rad18 strain growth inhibition, active compounds read high
# Outline: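 Yeast w/ defined DNA-repair lesions; compound exposure; growth vs vehicle controls → % inhibition.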
# [15] = NCI Yeast Anticancer Drug Screen. Data for the rad18 strain (AID 177); conditions: S. cerevisiae rad18 mutant growth inhibition, active compounds read high
# Outline: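 Readout: growth inhibition vs vehicle controls. Cells: genetically altered yeast strain, DNA repair defect.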
# [16] = at 5.0 µM (retest, dose inferred, filed as 0.5)
# [17] = at 50.0 µM (retest, dose inferred, filed as 5.0)
smiles,measurement,setting,value
Cc1ccc2c(ccc(/C=C/c3ccc(O)c4ncccc34)[n+]2C)c1,growth inhibition,[1]; at 1.2 µM,17%
same,growth inhibition,[1]; at 3.7 µM,46%
same,growth inhibition,[1]; at 11.0 µM,89% (active)
same,growth inhibition,[1]; at 33.0 µM,94% (active)
same,growth inhibition,[1]; at 100.0 µM,81% (active)
same,growth inhibition,[2]; at 1.2 µM,3%
same,growth inhibition,[2]; at 3.7 µM,27%
same,growth inhibition,[2]; at 11.0 µM,60%
same,growth inhibition,[2]; at 33.0 µM,87% (active)
same,growth inhibition,[2]; at 100.0 µM,79% (active)
same,growth inhibition,[3]; at 1.2 µM,8%
same,growth inhibition,[3]; at 3.7 µM,40%
same,growth inhibition,[3]; at 11.0 µM,84% (active)
same,growth inhibition,[3]; at 33.0 µM,95% (active)
same,growth inhibition,[3]; at 100.0 µM,82% (active)
same,growth inhibition,[4]; at 1.2 µM,1%
same,growth inhibition,[4]; at 3.7 µM,41%
same,growth inhibition,[4]; [16],40%
same,growth inhibition,[4]; at 11.0 µM,88% (active)
same,growth inhibition,[4]; at 33.0 µM,93% (active)
same,growth inhibition,[4]; [17],93% (active)
same,growth inhibition,[4]; at 100.0 µM,74% (active)
same,growth inhibition,[5]; at 1.2 µM,10%
same,growth inhibition,[5]; at 3.7 µM,37%
same,growth inhibition,[5]; [16],43%
same,growth inhibition,[5]; at 11.0 µM,89% (active)
same,growth inhibition,[5]; at 33.0 µM,93% (active)
same,growth inhibition,[5]; [17],94% (active)
same,growth inhibition,[5]; at 100.0 µM,77% (active)
same,growth inhibition,[6]; at 1.2 µM,-15%
same,growth inhibition,[6]; at 3.7 µM,37%
same,growth inhibition,[6]; at 11.0 µM,90% (active)
same,growth inhibition,[6]; at 33.0 µM,94% (active)
same,growth inhibition,[6]; at 100.0 µM,77% (active)
same,growth inhibition,[7]; [16],23%
same,growth inhibition,[7]; [17],98% (active)
same,growth inhibition,[7]; at 50.0 µM,82% (active)
same,growth inhibition,[8]; at 1.2 µM,-6%
same,growth inhibition,[8]; at 3.7 µM,18%
same,growth inhibition,[8]; at 11.0 µM,78% (active)
same,growth inhibition,[8]; at 33.0 µM,90% (active)
same,growth inhibition,[8]; at 100.0 µM,77% (active)
same,growth inhibition,[9]; [16],17%
same,growth inhibition,[9]; [17],95% (active)
same,growth inhibition,[9]; at 50.0 µM,84% (active)
same,growth inhibition,[10]; at 1.2 µM,18%
same,growth inhibition,[10]; at 3.7 µM,33%
same,growth inhibition,[10]; [16],10%
same,growth inhibition,[10]; at 11.0 µM,87% (active)
same,growth inhibition,[10]; at 33.0 µM,91% (active)
same,growth inhibition,[10]; [17],98% (active)
same,growth inhibition,[10]; at 50.0 µM,84.9% (active)
same,growth inhibition,[10]; at 100.0 µM,74% (active)
same,growth inhibition,[11]; at 1.2 µM,-16%
same,growth inhibition,[11]; at 3.7 µM,2%
same,growth inhibition,[11]; at 11.0 µM,53%
same,growth inhibition,[11]; at 33.0 µM,88% (active)
same,growth inhibition,[11]; at 100.0 µM,79% (active)
same,growth inhibition,[12]; at 1.2 µM,15%
same,growth inhibition,[12]; at 3.7 µM,60%
same,growth inhibition,[12]; at 11.0 µM,85% (active)
same,growth inhibition,[12]; at 33.0 µM,95% (active)
same,growth inhibition,[12]; at 100.0 µM,78% (active)
same,growth inhibition,[13]; at 1.2 µM,18%
same,growth inhibition,[13]; at 3.7 µM,45%
same,growth inhibition,[13]; at 11.0 µM,82% (active)
same,growth inhibition,[13]; at 33.0 µM,92% (active)
same,growth inhibition,[13]; at 100.0 µM,78% (active)
same,growth inhibition,[14]; [16],58%
same,growth inhibition,[14]; [17],91% (active)
same,growth inhibition,[15]; at 1.2 µM,17%
same,growth inhibition,[15]; at 3.7 µM,31%
same,growth inhibition,[15]; at 11.0 µM,80% (active)
same,growth inhibition,[15]; at 33.0 µM,91% (active)
same,growth inhibition,[15]; at 100.0 µM,63%
